Assay outcomes as filed in PubChem BioAssay.
This excerpt belongs to a sample that is enriched for hits.
CHX counter: counter-screen for Shiga toxin inhibitors: cycloheximide protein synthesis inhibition; cell reporter, cycloheximide protein synthesis inhibition counterscreen; max response, %; actives 12% (n = 300,000); in the data active = max response mostly above about 13%, no sharp cut-off; inactive = mostly below about 14%; also: read at 38.3 µM for the half of the compounds with a filed dose; 0% is about no effect
RE007 growth inh: less growth of the S. pombe RE007 Vpr strain. S. pombe RE007 Vpr strain, BacTiter-Glo ATP luminescence, 24 h. Potency, µM (top dose mostly 92.2 µM), for inactives: top-dose activity change, negative = less growth, actives largely listed as inhibitors. actives 0.21% (n = 360,000); active = well fitted falling curve with a large enough effect; inconclusive = small, poorly fitted or top-dose-only effect; inactive = no such curve, though single readings can be large or run the other way; also: potency is read from the fitted curve at half-maximal effect; % is scaled to controls: 0 for no effect and ±100 for the full control effect; nearly all actives have a fitted effect of over 50% in size
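Fission yeast strain RE007, carrying one chromosomally integrated HIV-1 vpr copy, was seeded at OD 0.01 in PMG+AL medium with 23 nL pinned compound. After 24 h at 30 °C and 99% humidity, viability was read by BacTiter-Glo luminescence.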
LmPK inh: blocks Leishmania mexicana pyruvate kinase activity; Potency, µM (series often up to 57.5 µM), for the others: at the highest dose activity change, negative = inhibition, most hits filed as inhibitors; AID 1721; Q27686; actives 0.37% (n = 290,000); purified LmPK, Kinase-Glo ATP luminescence, 1 h; also: potency is read from the fitted curve at half-maximal effect; % is scaled to controls: 0 for no effect and ±100 for the full control effect
Target sequence (Q27686 whole entry, looked up): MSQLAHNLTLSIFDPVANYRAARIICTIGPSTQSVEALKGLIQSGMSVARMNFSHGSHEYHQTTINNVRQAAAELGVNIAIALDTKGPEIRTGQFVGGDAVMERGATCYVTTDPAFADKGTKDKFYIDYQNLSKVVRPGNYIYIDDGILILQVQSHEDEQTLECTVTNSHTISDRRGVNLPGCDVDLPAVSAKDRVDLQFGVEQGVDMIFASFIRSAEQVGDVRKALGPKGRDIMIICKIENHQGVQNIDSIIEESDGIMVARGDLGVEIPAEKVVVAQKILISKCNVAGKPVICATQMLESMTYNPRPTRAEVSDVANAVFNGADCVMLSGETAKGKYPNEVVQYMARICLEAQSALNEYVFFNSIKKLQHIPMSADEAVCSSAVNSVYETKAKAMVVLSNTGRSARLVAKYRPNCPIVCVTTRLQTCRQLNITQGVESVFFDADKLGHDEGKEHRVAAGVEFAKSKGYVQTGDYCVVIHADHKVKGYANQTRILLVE
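Kinase-Glo luminescence read after 1 h RT reaction of 0.1 nM LmPK with 0.5 mM PEP and 0.1 mM ADP. Activity scaled between uninhibited and enzyme-free controls.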
TbPYK inhibitor: blocks Trypanosoma brucei pyruvate kinase; Q57TT1; TbPYK enzyme, Kinase-Glo Plus ATP luminescence, 45 min; Potency, µM (titrated, usually from 76.8 µM), inactives show at the highest dose activity, negative = inhibition, hits mostly inhibitors; actives 0.12% (n = 410,000); AID 624173; also: potency is read from the fitted curve at half-maximal effect; % is scaled to controls: 0 for no effect and ±100 for the full control effect; nearly all actives have a fitted effect of over 50% in size
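Screened from lowest to highest concentration, compounds were pinned into TbPYK/substrate mixtures, and ADP (130 uM final) was added. Plates sat at room temperature for 45 min prior to Kinase-Glo Plus detection by luminescence.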
Giardia FBPA inh: Giardia lamblia aldolase inhibition; Potency, µM (series often up to 59.6 µM), without a hit: top-dose activity, negative = inhibition, usual class: inhibitors; A8B2U2; purified Giardia FBPA; actives 0.71% (n = 290,000); also: potency is read from the fitted curve at half-maximal effect; % is scaled to controls: 0 for no effect and ±100 for the full control effect; nearly all actives have a fitted effect of over 55% in size
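Giardia FBPA (40 nM reagent) was preincubated 10 min at RT with compound (up to 57.5 uM final), then substrate plus GAPDH/TPI/NAD/arsenate coupling system with diaphorase/resazurin was added; resorufin fluorescence (525/598 nm) was read after 20 min.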
Shiga inhibitor: Shiga toxin inhibition; Vero cells, Shiga toxin protein synthesis inhibition reporter; inhibition, % at 38.7 µM; actives 9.2% (n = 290,000); AID 2315; in the data active = inhibition mostly above about 28%, no sharp cut-off; inactive = mostly below about 43%; also: 0% is about no effect
An asterisk follows results filed as active; ? = inconclusive; . = no result given; [ ] = dose if it differs, or a comment. Unless noted, calls follow the shape of the dose curve; as a rule, active = well fitted curve in the direction sought with a large enough effect; inconclusive = small, poorly fitted or top-dose-only effect, or another doubt; inactive = no such curve, though single readings can be large; an effect the other way counts as inactive or inconclusive.

SMILES	CHX counter	RE007 growth inh	LmPK inh	TbPYK inhibitor	Giardia FBPA inh	Shiga inhibitor
CCOc1ccc2nc(NC(=O)C3(C)CC3(Br)Br)sc2c1 (stereo unspecified)	.	?	.	-5%	.	.
S=C(Nc1ccccc1)Nc1ccc(Cl)cn1	25*	-10%	3%	-5%	2%	57
CCc1ccc(C2CC(=O)N3CN(c4ccccc4)CSC3=C2C#N)cc1 (stereo unspecified)	8	0%	-11%	4.5µM*	?	19
O=Cc1c(-c2ccc(F)cc2)nc2ccccn12	26	-28%	-2%	3%	1%	32
CN(/N=C/c1ccc([N+](=O)[O-])o1)c1ccccc1	33*	-30%	-11%	-4%	-1%	42
COc1ccc(-c2nnc3n2N=C(c2cc(OC)ccc2OC)CS3)c(OC)c1	5	.	.	.	3%	-7
COc1ccc(OC)c(CCNC(=O)Cn2ccc3cc(S(=O)(=O)N4CCCCC4)ccc32)c1	.	.	.	1%	.	.
COc1c(C)cccc1C(=O)Nc1ccc(CN2CCCCC2)cc1	37*	-4%[3.69 µM]	-2%	.	2%	56
CO/C1=C\C(C)=C\[C@@H](C)[C@@H](O)[C@@H](C)C/C(C)=C/C=C/[C@H](OC)[C@@H]([C@@H](C)[C@@H](O)[C@H](C)[C@@]2(O)C[C@@H](O)[C@H](C)C(C(C)C)O2)OC1=O (stereo partly specified)	7	.	.	.	-21%	-1
Cc1ccc(S(=O)(=O)N/N=C/c2c(F)cccc2Cl)cc1	-2	-5%	4%	-13%	-7%	3
NS(=O)(=O)c1ccc(CNC(=O)CNC(=O)c2ccc(F)cc2)cc1	15*	-2%	-5%	-3%	2%	68*
COCCn1c(C)cc(C(=O)COC(=O)c2ccc(NC(=O)CC#N)cc2)c1C	40*	14%	-8%	-7%	-3%	73*
O=C(NC(=S)NC(CO)Cc1ccccc1)c1ccc(F)cc1 (stereo unspecified)	19*	-14%	-5%	11%	?	51*
CC(=O)N(Cc1ccco1)c1nc(C(=O)Nc2ccc(Cl)cc2)c(C)s1	46*	4%	0%	-1%	4%	95*
Cc1ccccc1C(=O)Nc1ccccc1C(=O)OCc1cc(=O)n2ccsc2n1	.	.	.	-1%	.	.
Cc1cccn2c(=O)c3cc(C(=O)NCc4ccccc4Cl)sc3nc12	.	.	.	2%	.	.
Cc1cc(C)nc(Sc2ncnc3c2oc2ccccc23)n1	28	3%	-7%	-7%	0%	50*
COc1cc(OC)c(OC)cc1/C=C1\SC(N2CCCCC2)=NC1=O	6	0%	-2%	-8%	1%	13
CCOC(=O)/C=C/C(=O)OCC(=O)Nc1ccc([N+](=O)[O-])cc1	17*	-30%	2%	-8%	0%	31
CNC(=S)N/N=C(\C)c1ccccc1	7	-6%	1%	-8%	?	75
COc1cccc(CNC(=O)CN(c2ccc(C)cc2)S(=O)(=O)N(C)C)c1OC	.	.	.	-4%	.	.
COc1ccc(O)c(/C=N/NC(=S)Nc2cccnc2)c1	34*	5%	-1%	?	17%	91*
Clc1ccc(/C=C/c2nc3ccccc3[nH]2)cc1	7	?	8.9µM*	?	-12%	-12
Cc1cc(C)nc(SCc2csc(N)n2)n1	28*	13%	-1%	-24%	-15%	64
COc1ccc(CC(=O)Nc2ccc(-c3noc(-c4ccccc4OC)n3)cc2)cc1	27*	9%	4%	-3%	13%	31
SMILES	CHX counter	RE007 growth inh	LmPK inh	TbPYK inhibitor	Giardia FBPA inh	Shiga inhibitor
CCc1ccc(C(=O)c2cn(CC(=O)NC3CCCCC3)c3nc(C)ccc3c2=O)cc1	.	.	.	2%	.	.
Cc1ccc(NC2CCCN(C(=O)CCCN3CCCCC3=O)C2)cc1C (stereo unspecified)	13*	2%	3%	0%	-5%	21
COc1ccc(-c2ccc(OC)c(C3C4C=CCC(C)C4C(=O)N3Cc3ccccc3)c2)cc1 (stereo unspecified)	10	.	.	.	1%	-9
O=C(c1cc2ccccc2oc1=O)N1CCOCC1	39*	10%	-20%	-1%	3%	73*
CC(C)C(=O)N(Nc1nc2ccccc2s1)C(=O)C(C)C	-2	5%	1%	-7%	2%	-6
Cc1ccc(NC(=O)CCN2C(=O)c3ccccc3Sc3ncccc32)cc1	11	-14%	-12%	-6%	.	6
CCc1ccc(C(=O)c2cn(CC(=O)Nc3cccc(OC)c3)c3ccc(OC)cc3c2=O)cc1	.	.	.	-10%	.	.
Cc1ccc(-c2ccc(C3C(C#N)=C(N)Oc4n[nH]c(C)c43)o2)cc1 (stereo unspecified)	32*	11%	-7%	-6%	0%	50*
O=C(Nc1ccc2nc(-c3cccs3)[nH]c2c1)c1ccco1	27*	-2%	-7%	-14%	-16%	60*
COc1ccc(SCC(CC(C)C)N2CCN(C)CCC2=O)cc1 (stereo unspecified)	25*	.	.	.	2%	53*
CC(C)CN(C[C@@H](OP(=O)(O)O)[C@H](Cc1ccccc1)NC(=O)O[C@@H]1CCOC1)S(=O)(=O)c1ccc(N)cc1	.	.	.	2%	.	.
Cn1c(/N=C/c2c[nH]c3ccccc23)nc2ccccc21	2	6%	-18%	3%	-4%	18
O=C(Nc1ccccc1)c1cccc(N2C(=O)C3C4C=CC(C4)C3C2=O)c1 (stereo unspecified)	19*	1%	-6%	3%	.	29
CCn1c(C(C)NC(=O)c2ccc(OC)c(OC)c2)nc2ccccc21 (stereo unspecified)	18*	-1%	-3%	-6%	1%	70*
C[C@@]12C=Cc3occc3C1CC[C@@]13C[C@@H](CCC12)[C@@](O)(CO)C3 (stereo partly specified)	0	.	.	.	-8%	23
COc1cccc(-c2nnn(CCC(=O)O)n2)c1	-2	-11%	?	7%	12%	-6
CSc1cccc(NC(=S)NC(=O)c2cccnc2)c1	10	10%	5%	0%	?	12
CNc1cnn(-c2ccc(C)cc2)c(=O)c1Sc1ccc(C)cc1	-5	2%	2%	4%	2%	-5
CC(=O)c1cccc(NC(=O)CCOc2ccccc2)c1	25*	-4%	-6%	-1%	1%	51*
O=C(c1ccc(F)cc1)n1nc(-c2cccnc2)nc1NCc1ccc(F)cc1	.	.	.	3%	.	.
COc1cccc2sc3ccc(NCc4ccc5c(c4)OCO5)cc3c(=O)c12	19*	-4%	-9%	2%	?	25
